About 83,000 compounds went through this panel and 20% of them were active in at least one assay; those are over-represented in the sample as a whole.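 Percent growth is the endpoint: 0 to 100 indicates growth inhibition (40 means 60% inhibition), 0 means no net growth, and negative values indicate cell death.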 Unmarked numbers belong to inactive results. Active and inactive are the calls of the source. Rule for the calls: active = growth percent below 10; inactive = the rest.
How the values were obtained:
Test in all cases: NCI-60 one-dose screen, 48 h (100 = growth as untreated, 0 = no growth, -100 = all killed)
Settings in all cases: 10 µM unless noted
[1] = test system: NCI-H23 lung
[2] = test system: NCI-H226 lung
[3] = test system: NCI-H322M lung
[4] = test system: HOP-62 NSCLC
[5] = test system: NCI-H460 lung
[6] = test system: HOP-92 NSCLC
[7] = test system: NCI-H522 lung
[8] = test system: A549/ATCC NSCLC
[9] = test system: 786-0 renal
[10] = test system: COLO 205 colon
[11] = test system: DU-145 prostate
[12] = test system: K-562 leukemia
[13] = test system: MALME-3M melanoma
[14] = test system: MDA-MB-231 breast
[15] = test system: RXF 393 renal
[16] = test system: SF-268 CNS
[17] = test system: SF-295 CNS
[18] = test system: SF-539 CNS
[19] = test system: UACC-257 melanoma
[20] = test system: M14 melanoma

Structure (SMILES) | growth [1] | growth [2] | growth [3] | growth [4] | growth [5] | growth [6] | growth [7] | growth [8] | growth [9] | growth [10] | growth [11] | growth [12] | growth [13] | growth [14] | growth [15] | growth [16] | growth [17] | growth [18] | growth [19] | growth [20]
NNC(=S)N/N=C/c1ccccn1 | 30.9% | 34.3% | 46.2% | 13% | 9.74% (active) | 21% | -14.3% (active) | 46.9% | 24.4% | 15% | 34.5% | 19.4% | 54.3% | 47.2% | 25.2% | 42.9% | 33.5% | 11.2% | 45.7% | 23.7%
N#Cc1c(-c2cccc([N+](=O)[O-])c2)cc(-c2ccc(Nc3nc(Nc4ccc(F)cc4)nc(Nc4ccc(F)cc4)n3)cc2)nc1N | 98.6% | 123% | 97.9% | 85.9% | 146% | 55.4% | 104% | 86% | 94.6% | 117% | 154% | 80.3% | 94.7% | 91.9% | -10.3% (active) | 164% | 102% | 127% | 107% | 110%
CC(C)(C)c1cc(C=Nc2cccc(C(F)(F)F)c2)c(O)c(C(C)(C)C)c1 | 88.5% | 91.4% | 95.3% | 95.7% | 107% | 90.9% | 73.5% | 84.1% | 107% | 119% | 107% | 70.2% | 108% | 98.3% | 94.3% | 90.1% | 97.4% | 101% | 78.7% | 100%
COc1cccc(Nc2ccnc3[nH]c4ccc([N+](=O)[O-])cc4c23)c1 | 64.5% | 48.7% | 84.3% | 34.6% | 30.7% | 31.5% | 30.4% | 37% | 25.7% | 51.7% | 76.9% | 19% | 53% | 60.1% | 33.5% | 60.7% | 45.5% | 48.9% | 57.4% | 34%
COc1cc(-c2nc(SCCC(C)C)nc(N3CCOCC3)c2C#N)cc(OC)c1OC | 74.2% | 106% | 91.2% | 28.6% | 12.2% | 81.9% | 65.8% | 22.4% | 66% | 63.8% | 41.6% | 74.5% | 92.3% | 68.5% | 101% | 40.3% | 98.9% | 55.5% | 95.8% | 96%
C[Se]C(=O)CC1=C2C=C(F)C=CC2/C(=C\c2ccc(S(C)=O)cc2)C1C (stereo not given) | 13.5% | 1.21% (active) | 14.1% | -24.3% (active) | -1% (active) | -41.4% (active) | 12.9% | -60.1% (active) | 3.8% (active) | -17.4% (active) | -50.5% (active) | 28.6% | -68.7% (active) | -46% (active) | 6.68% (active) | -28.2% (active) | 11.3% | -30.3% (active) | -21.5% (active) | 7.44% (active)
CSCCC(NC(=O)c1ccccc1)C(=O)N/N=C1\S/C(=C/c2ccc(Cl)cc2)C(=O)N1C (stereo not given) | 90% | 86.9% | 90.4% | 33.9% | 95.9% | 70.8% | 80.7% | 79.9% | 91.4% | 101% | 75.1% | 41.6% | 83.3% | 75.6% | 75.5% | 74.1% | 75.2% | 93.5% | 89.8% | 86.6%
COc1ccc(C(O)c2cc3c(N)c(C(=O)Nc4cccc(Cl)c4)sc3nc2C)cc1 (stereo not given) | 37.8% | 29.5% | 46.6% | 26.6% | 1.28% (active) | 74% | 14.6% | 21.2% | 31.5% | 3.71% (active) | 8.86% (active) | 10.7% | 41% | 20.2% | -10.9% (active) | 28.9% | 9.76% (active) | 2.14% (active) | 47.1% | 21.3%
CCCCCCOC(=O)CC1=C(C)/C(=C/c2[nH]c(-c3ccc[nH]3)cc2OC)N=C1C | -29.3% (active) | -30.6% (active) | 11.2% | -37.8% (active) | -23% (active) | -27.7% (active) | -49.5% (active) | -6.96% (active) | -51.8% (active) | -82.9% (active) | 5.68% (active) | -33.6% (active) | -74% (active) | -50.7% (active) | -56.1% (active) | -20.8% (active) | -60.4% (active) | -71.3% (active) | -63.9% (active) | -86.2% (active)
CCOC(=O)c1c(C)nn(CC(O)c2ccccc2)c1NC(=O)Nc1cccc(F)c1 (stereo not given) | 97% | 85.4% | 88.8% | 91.2% | 93.6% | 71.8% | 81.8% | 87% | 88.7% | 102% | 94.3% | 88.5% | 101% | 93% | 85.2% | 83.7% | 78.9% | 98.8% | 91% | 96.2%
C=C(CO)[C@@H]1CC[C@]2(COC3CCCCO3)CC[C@]3(C)[C@H](CC[C@@H]4[C@@]5(C)C=C(C=O)C(=O)C(C)(C)[C@@H]5CC[C@]43C)[C@@H]12 (stereo not given in full) | -63.6% (active) | -54.3% (active) | -22.6% (active) | -86.8% (active) | -73.1% (active) | -92.5% (active) | -80.5% (active) | -77.4% (active) | -91.2% (active) | -60.2% (active) | -98% (active) | -60.7% (active) | -78.4% (active) | -58.4% (active) | -86.2% (active) | -83.2% (active) | -89.5% (active) | -90.1% (active) | -64.4% (active) | -65.5% (active)
CNC(=O)c1c(NC(=O)c2ccc(C(C)(C)C)cc2)sc2c(CN(C)C)c(O)ccc12 | 27% | 95% | 17.1% | 8.39% (active) | -72.5% (active) | 19% | 75.9% | 17.7% | -76.9% (active) | -68.5% (active) | 24.7% | -29.3% (active) | -88.9% (active) | -44.8% (active) | 36.2% | 3.83% (active) | -80.6% (active) | -71.1% (active) | -56.4% (active) | -72.3% (active)
CC(C(=O)O)n1c(O)c(C=Nc2cccnc2)sc1=S (stereo not given) | 99.1% | 85.3% | 93.1% | 89.5% | 100% | 86% | 89.2% | 92.4% | 95.5% | 107% | 97% | 89% | 98.8% | 86.3% | 88.7% | 87.7% | 101% | 98.1% | 103% | 95.3%
CCCCCCCCCCCCCCCCOC(=O)c1c(C)[nH]c(/C=C2\N=C(c3ccc[nH]3)C=C2OC)c1C | 48.8% | 6.67% (active) | 82.7% | 54.2% | 13.3% | -12.6% (active) | 27.1% | 11% | 11.3% | 33.6% | 49.3% | 38.3% | 68.4% | 46.6% | 32% | 69.6% | 68.7% | 63.6% | 86.1% | -17.1% (active)
CCNC(=O)Oc1ccc(/C(=C(/C)Cc2ccc(OC)cc2)c2ccc(OCCN3CCCCCC3)cc2)cc1 | 75.9% | 96.2% | 95.5% | 84.4% | 30.6% | 40.8% | 54.2% | 54.9% | 72% | 28.7% | 92.2% | 5.8% (active) | 109% | 64.1% | 68.3% | 74.5% | 88.4% | 96.4% | 76.7% | 68.3%

Source: PubChem BioAssay (NCI)
